# Shown are actives, neighbours in structure and some others; about 4.6% of the full set was active somewhere.
# ADAM10 inh: inhibitors of human ADAM10; recombinant ADAM10, EDANS/DABCYL FRET peptide cleavage, 3 h; inhibition, % at 7 µM; 0.62% of 370,000 active; AID 720582;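 active = inhibition above a per-campaign cutoff equal to the mean of compounds falling between control-based bounds plus 3 SD, cut at about 20% in these data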;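 also: 0% = DMSO wells while the 100% control is not disclosed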
# FAS TE block: FAS thioesterase (human) inhibition | recombinant FAS-TE, OMFH fluorogenic substrate, fluorescence endpoint | 0.67% of 360,000 active | inhibition, % at 15 µM | P49327 | AID 602261;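 active = compounds whose normalised, plate-corrected inhibition of enzyme fluorescence in the single-dose primary screen is 50% or more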;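 also: 0% = DMSO with enzyme and 100% = substrate without enzyme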
# Target sequence (P49327 whole entry, looked up): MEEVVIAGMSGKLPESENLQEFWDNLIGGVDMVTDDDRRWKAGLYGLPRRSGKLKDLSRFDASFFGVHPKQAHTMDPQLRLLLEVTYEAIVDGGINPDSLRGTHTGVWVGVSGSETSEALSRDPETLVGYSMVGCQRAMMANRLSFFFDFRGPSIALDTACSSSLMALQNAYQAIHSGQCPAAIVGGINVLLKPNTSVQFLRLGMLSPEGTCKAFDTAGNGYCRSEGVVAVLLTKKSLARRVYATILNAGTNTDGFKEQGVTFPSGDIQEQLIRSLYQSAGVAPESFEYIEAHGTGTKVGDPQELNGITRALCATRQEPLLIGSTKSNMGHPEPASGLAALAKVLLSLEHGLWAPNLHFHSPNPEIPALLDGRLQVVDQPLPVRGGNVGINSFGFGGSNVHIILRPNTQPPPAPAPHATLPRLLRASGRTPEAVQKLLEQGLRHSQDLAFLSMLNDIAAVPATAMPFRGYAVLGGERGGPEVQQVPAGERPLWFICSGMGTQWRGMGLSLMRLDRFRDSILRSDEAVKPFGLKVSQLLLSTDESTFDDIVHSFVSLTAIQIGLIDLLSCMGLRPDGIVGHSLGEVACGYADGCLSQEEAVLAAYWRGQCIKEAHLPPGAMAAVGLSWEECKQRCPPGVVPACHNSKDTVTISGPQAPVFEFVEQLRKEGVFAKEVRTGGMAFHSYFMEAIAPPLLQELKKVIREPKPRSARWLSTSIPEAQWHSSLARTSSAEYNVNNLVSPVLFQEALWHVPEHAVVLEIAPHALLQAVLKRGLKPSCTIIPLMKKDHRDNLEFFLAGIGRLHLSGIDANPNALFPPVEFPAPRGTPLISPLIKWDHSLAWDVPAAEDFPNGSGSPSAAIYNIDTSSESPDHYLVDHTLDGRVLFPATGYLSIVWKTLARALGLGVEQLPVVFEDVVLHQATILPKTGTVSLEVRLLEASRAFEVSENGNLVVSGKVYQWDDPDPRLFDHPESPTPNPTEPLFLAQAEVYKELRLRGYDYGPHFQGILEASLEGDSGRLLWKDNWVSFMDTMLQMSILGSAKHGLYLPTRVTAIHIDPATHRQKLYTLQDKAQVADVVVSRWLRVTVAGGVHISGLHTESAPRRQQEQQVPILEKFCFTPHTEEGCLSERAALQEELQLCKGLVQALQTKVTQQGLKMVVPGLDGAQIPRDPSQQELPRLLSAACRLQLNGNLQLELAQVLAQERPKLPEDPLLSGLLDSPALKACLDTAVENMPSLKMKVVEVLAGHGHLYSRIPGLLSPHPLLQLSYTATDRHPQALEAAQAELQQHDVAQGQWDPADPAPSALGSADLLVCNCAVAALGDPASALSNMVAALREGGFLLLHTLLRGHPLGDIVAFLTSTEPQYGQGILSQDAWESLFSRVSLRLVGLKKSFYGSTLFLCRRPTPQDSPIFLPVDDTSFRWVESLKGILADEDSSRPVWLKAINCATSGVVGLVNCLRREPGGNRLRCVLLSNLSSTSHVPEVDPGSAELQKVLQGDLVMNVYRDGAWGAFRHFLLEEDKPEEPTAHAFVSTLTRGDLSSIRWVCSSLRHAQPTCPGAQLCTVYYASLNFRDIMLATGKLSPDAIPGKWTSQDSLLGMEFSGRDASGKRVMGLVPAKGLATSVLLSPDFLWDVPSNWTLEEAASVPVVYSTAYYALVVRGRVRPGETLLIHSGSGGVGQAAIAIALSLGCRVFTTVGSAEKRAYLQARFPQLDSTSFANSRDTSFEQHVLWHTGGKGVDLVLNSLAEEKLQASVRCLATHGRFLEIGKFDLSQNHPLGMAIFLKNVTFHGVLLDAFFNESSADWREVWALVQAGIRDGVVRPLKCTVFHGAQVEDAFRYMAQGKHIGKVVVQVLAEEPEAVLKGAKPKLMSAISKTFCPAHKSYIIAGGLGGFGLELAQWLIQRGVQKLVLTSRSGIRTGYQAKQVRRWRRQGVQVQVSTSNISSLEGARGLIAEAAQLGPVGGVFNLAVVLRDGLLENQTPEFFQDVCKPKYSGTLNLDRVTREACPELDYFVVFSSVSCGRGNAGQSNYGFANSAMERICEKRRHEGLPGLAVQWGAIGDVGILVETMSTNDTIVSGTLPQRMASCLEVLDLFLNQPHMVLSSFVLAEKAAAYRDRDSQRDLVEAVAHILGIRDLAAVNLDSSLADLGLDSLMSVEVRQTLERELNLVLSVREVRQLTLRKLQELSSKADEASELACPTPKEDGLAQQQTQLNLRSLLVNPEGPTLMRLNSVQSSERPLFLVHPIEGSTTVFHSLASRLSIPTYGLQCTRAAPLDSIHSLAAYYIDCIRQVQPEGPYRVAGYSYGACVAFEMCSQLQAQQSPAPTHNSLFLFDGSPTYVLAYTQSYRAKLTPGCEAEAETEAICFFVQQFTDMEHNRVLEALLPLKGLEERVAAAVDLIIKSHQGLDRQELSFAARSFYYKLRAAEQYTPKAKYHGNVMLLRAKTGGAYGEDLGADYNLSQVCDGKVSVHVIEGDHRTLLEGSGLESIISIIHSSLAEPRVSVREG
# ADAM17 inh: inhibitors of human ADAM17. recombinant ADAM17, EDANS/DABCYL FRET peptide cleavage. inhibition, % at 6.95 µM. 0.83% of 370,000 active;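 active = inhibition above the mean of compounds lying between control limits plus 3 SD, set per campaign, cut at about 8.5% in these data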;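 also: 0% = DMSO-only wells as the low control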
# GRIN3A LBD mod: modulates the human NR3A ligand-binding domain; NR3A LBD differential scanning fluorimetry, Tm shift; 0% = protein alone, 100% = glycine-bound protein; Tm shift relative to glycine control, % at 25 µM; 2.5% of 340,000 active;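 active = melting temperature shift of at least 10% of the positive control shift, at one fixed dose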
# proKLK7 act: proKLK7 (human) activation, primary screen; purified proKLK7, EDANS-DABCYL substrate fluorescence; 100% is mature enzyme control, 0% vehicle; activation, % at 7 µM; AID 652039; 0.9% of 370,000 active;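 active = activation above the mean of all tested compounds plus 3 SD, computed per campaign excluding outliers beyond control limits, cut at about 13% in these data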
# ADAM10 confirm: confirmation of inhibitors of human ADAM10 | shares compounds with ADAM10 inh | ADAM10 QFRET peptide cleavage, EDANS fluorescence | inhibition, % at 6.95 µM | 1% of 2,100 active;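 active = inhibition above about 20% chosen separately for each screening run, limit read from the data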;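 also: 0% = DMSO wells and 100% = marimastat wells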
# ADAM17 ctr: ADAM17 inhibition, counter-screen for ADAM10 exosite hits. shares compounds with ADAM10 inh. ADAM17 QFRET peptide cleavage, EDANS fluorescence. inhibition, % at 6.95 µM. 0.5% of 2,100 active;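 active = mean triplicate inhibition above the solvent-only control wells' mean plus 3 SD, cut at about 12% in these data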;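 also: 0% = DMSO wells and 100% = marimastat wells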
# Numbers without * were called inactive; / = no result shown.
SMILES,ADAM10 inh,FAS TE block,ADAM17 inh,GRIN3A LBD mod,proKLK7 act,ADAM10 confirm,ADAM17 ctr
COc1cc(OC)cc(C(=O)Nc2ccc(Nc3ccccc3)cc2)c1,17.5,33.2,6.5,0.0,0.6,/,/
O=c1c2ccccc2c(-c2ccc(O)cc2)nn1-c1cccc(C(F)(F)F)c1,21.1*,21.9,11.7*,24.9*,-2.7,5.9,2.2
CCc1cccc(CC)c1NC(=O)COC(=O)c1cccc(S(=O)(=O)N2CCc3ccccc3C2)c1,-3.0,-14.1,-0.5,-2.4,-0.3,/,/
Cc1ccc(N(C(C)C(=O)Nc2cc(Cl)ccc2Oc2ccccc2)S(C)(=O)=O)cc1 (stereo not given),21.8*,36.6,7.5,-2.6,0.0,6.7,2.3
CN(C)CCCN1c2ccc([N+](=O)[O-])cc2CCc2cc([N+](=O)[O-])ccc21,23.2*,6.1,8.3,-4.7,-0.1,0.4,0.5
COc1ccc([C@H]2CC(=O)C=C(c3ccccc3)C2)cc1,/,18.8,/,-0.8,/,/,/
CC(=O)c1cccc(-c2ccnc3c2CC(C(=O)Nc2ccc(Cl)c(C(F)(F)F)c2)O3)c1 (stereo not given),26.2*,33.0,8.1,/,0.3,4.3,2.2
Cc1cc(C(=O)OC(C(=O)Nc2ccc(C)c(Cl)c2)c2ccccc2)c(C)o1 (stereo not given),22.3*,19.3,7.4,25.5*,-0.6,5.0,3.3
COC(=O)[C@H](C(C)C)N1CCc2nnn(Cc3ccccc3)c2-c2cc(F)ccc2S1(=O)=O,0.8,/,1.8,/,0.0,/,/
N#Cc1c(NC(=O)CCn2cnc3ccccc3c2=O)oc(-c2ccccc2)c1-c1ccccc1,20.1*,17.7,6.5,-5.1,0.9,15.9,5.7
CC(=O)OCc1nc2ccccc2s1,-3.2,-6.1,-0.5,3.4,0.1,/,/
CCOC(=O)COc1ccc(C(C)c2ccc(NC(=O)OC(C)(C)C)cc2)cc1 (stereo not given),20.6*,/,8.3,/,0.3,6.0,1.8
COC(=O)[C@]12C[C@H](CC(=O)NCc3cccc(C(F)(F)F)c3)C(=O)N(CCC3=CCCCC3)C1=C[C@H](C1CCCC1)O[C@@H]2C,4.8,/,-2.2,/,-0.5,/,/
O=C(N1CCCC1)C12CC3CC(CC(C3)C1)C2,10.3,-1.8,0.8,-0.7,0.2,/,/
CC(C)NC(=O)c1c(CSc2ccc(Cl)cc2)noc1C(=O)NCc1ccccc1,21.6*,15.9,5.4,-8.3,0.8,3.0,2.2
CC(C)NC(=O)N(C)C[C@@H]1OCCCC[C@@H](C)Oc2ccc(NC(=O)Nc3ccc(F)cc3)cc2C(=O)N([C@H](C)CO)C[C@@H]1C,0.7,-3.0,1.3,/,-0.2,/,/
Cc1ccc(Sc2ncccc2COC(=O)Nc2ccccc2)cc1,21.8*,19.7,7.7,-5.6,0.9,6.2,2.5
C[C@@H]1CN([C@H](C)CO)S(=O)(=O)c2ccc(C#Cc3ccccc3)cc2O[C@H]1CN(C)C(=O)Nc1ccc2c(c1)OCO2,20.2*,30.1,5.7,/,-1.0,9.4,3.5
Cc1cc(C(=O)OCC(=O)NCc2cccs2)ccc1[N+](=O)[O-],-14.8,24.4,-4.7,-0.3,-0.2,/,/
CN1C(=O)c2cc(NC(=O)c3ccc(F)cc3)ccc2OC[C@H]2O[C@H](CC(=O)NC3CCC3)CC[C@H]21,-4.1,/,-6.0,/,0.5,/,/
O=C(Nc1ccc(-n2ccc(C(F)(F)F)n2)cc1)Nc1cccc(Cl)c1,12.5,23.6,6.2,/,-0.3,/,/
Cc1ccc(C(=O)N(C)[C@H]2C[C@H]3c4[nH]c5c(-c6ccccc6)cccc5c4CCN3C(=O)[C@H]2[C@H](C)O)cc1,-195.1,/,-52.5,/,-1.9,/,/
CCC(c1nnnn1C(C)C)N1CCN(C2CCCC2)CC1 (stereo not given),73.5*,-5.6,0.7,-0.2,-0.1,-2.6,-0.2
Cc1ccccc1Nc1nc(N)nc(COC(=O)c2cccc(S(=O)(=O)NCc3ccccc3)c2)n1,22.9*,18.0,4.2,-1.9,-0.2,1.6,0.0
COc1ccccc1C(=O)N1CCN(C(=O)[C@H](CCc2ccccc2)NC(=O)[C@H]2O[C@@H](n3cnc4c(N)ncnc43)[C@H](O)[C@@H]2O)CC1,-6.5,/,-4.1,/,0.5,/,/
Cc1ccc(C)c(-c2cc(C(=O)Nc3nccs3)c3ccccc3n2)c1,16.6,17.0,2.8,-1.1,-0.9,/,/
CC1CC(=O)C2=C(C1)Nc1ccccc1SC2c1ccc(F)cc1 (stereo not given),20.7*,11.7,2.5,-7.1,0.8,4.0,1.3

# From PubChem BioAssay
